Laboratory results published in the supplement of paper PMC8253809.
Values joined by “and” are separate entries in the source; they are usually repeats but may differ in a detail not shown here. Identical values can stand only once.

Columns and labels:
Test in all cases: growth inhibition (% activity, log2 RLU normalised to DMSO / staurosporine); higher = more growth inhibition
Conditions in all cases: 33 µM
DIPGX29 = test system: DIPGX29 (H3.3 K27M diffuse intrinsic pontine glioma line)
Procedure, shortened: (§1)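 pHGG cell lines and H9-derived neural stem cells were grown on Geltrex-coated 384-well plates. Approved drugs were added by pin tool at a single final concentration of about 33 μM, in triplicate, for 7 days at 37 °C, 5% CO2. CellTiter-Glo luminescence was log2-transformed and normalised per plate to % activity between solvent and positive control wells. The growth-inhibition value is the median over replicates.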

DIPGX37 = test system: DIPGX37 (H3.3 K27M diffuse intrinsic pontine glioma line)
Procedure, shortened: as §1

DIPGX7 = test system: DIPGX7 (H3.3 K27M diffuse intrinsic pontine glioma line)
Procedure, shortened: as §1

DIPGX9 = test system: DIPGX9 (diffuse intrinsic pontine glioma line)
Procedure, shortened: as §1

HGGX39 = test system: HGGX39 (paediatric high-grade glioma line)
Procedure, shortened: as §1

HGGX6 = test system: HGGX6 (H3.3 G34R paediatric high-grade glioma line)
Procedure, shortened: as §1

HNSC = test system: HNSC
Procedure, shortened: as §1

SUDIPGIV = test system: SUDIPGIV (diffuse intrinsic pontine glioma line)
Procedure, shortened: as §1

SUDIPGVI = test system: SUDIPGVI (diffuse intrinsic pontine glioma line)
Procedure, shortened: as §1

SUDIPGXIII = test system: SUDIPGXIII (diffuse intrinsic pontine glioma line)
Procedure, shortened: as §1

| SMILES | growth inhibition (DIPGX29) | growth inhibition (DIPGX37) | growth inhibition (DIPGX7) | growth inhibition (DIPGX9) | growth inhibition (HGGX39) | growth inhibition (HGGX6) | growth inhibition (HNSC) | growth inhibition (SUDIPGIV) | growth inhibition (SUDIPGVI) | growth inhibition (SUDIPGXIII) |
| --- | --- | --- | --- | --- | --- | --- | --- | --- | --- | --- |
| C[C@@H]1O[C@@H]1P(=O)(O)O | -0.0235% | -0.548% | -0.0992% | 1.37% | 2.18% | 1.12% | 0.39% | -0.299% | 0.0548% | 1.68% |
| O=C(CCNNC(=O)c1ccncc1)NCc1ccccc1 | -2.81% | 1.16% | -0.869% | -2.76% | -1.32% | -1.96% | 2.79% | -2.06% | -1.86% | 0.338% |
| CO/N=C(\C(=O)N[C@@H]1C(=O)N2C(C(=O)OCOC(=O)C(C)(C)C)=C(/C=C\c3scnc3C)CS[C@H]12)c1csc(N)n1 | -0.112% | 1.84% | 0.192% | -1.35% | 1.82% | -1.1% | 0.492% | 0.557% | 0.818% | -0.304% |
| c1ccc(-c2ccc(C(c3ccccc3)n3ccnc3)cc2)cc1 (stereo not given) | 3.65% | 2.9% | 5.02% | 5.27% | 9.63% | 5.19% | 11.5% | 13.7% | 2.63% | -0.141% |
| CCn1cc(C(=O)O)c(=O)c2cc(F)c(N3CCNC(C)C3)c(F)c21 (stereo not given) | -4.04% | -2.84% | -0.94% | -2.66% | -4.99% | -5.88% | 9.04% | -2.28% | -4.26% | 1.13% |
| O=C(O)/C=C/c1ccc(Cn2ccnc2)cc1 | -4.29% and 0.0234% | -1.97% and 1.55% | -2.07% and 1.39% | -1.94% and 0.49% | -2.45% and 1.57% | -3.87% and 2.09% | 1.95% and -1.58% | -2.48% and 0.0369% | -6.52% and 1.83% | -0.879% and -16.2% |
| Cc1onc(-c2ccccc2Cl)c1C(=O)N[C@@H]1C(=O)N2[C@@H]1SC(C)(C)[C@@H]2C(=O)O | -0.728% | -0.729% | -0.308% | -1.05% | -0.725% | 1.07% | -1.87% | -0.916% | -0.387% | -9.34% |
| CCCCNc1cc(C(=O)O)cc(S(N)(=O)=O)c1Oc1ccccc1 | -3.49% | -2.83% | -0.851% | -2.74% | -2.98% | -3.62% | -3.52% | -5.34% | -8.55% | -2.43% |
| CC[C@]1(O)C[C@@H]2CN(CCc3c([nH]c4ccccc34)[C@@](C(=O)OC)(c3cc4c(cc3OC)N(C)[C@H]3[C@@](O)(C(=O)OC)[C@H](OC(C)=O)[C@]5(CC)C=CCN6CC[C@]43[C@@H]65)C2)C1 | 13% | 14% | 13.2% | 22% | 17.1% | 11.5% | 55.5% | 32% | 16.1% | 18.3% |
| COc1c(C)c2c(c(O)c1C/C=C(\C)CCC(=O)O)C(=O)OC2 | 19.1% | 19% | 12% | 16.2% | 18.1% | 14.7% | 57.6% | 10.7% | 11.8% | -4.08% |
| C=C1c2cccc(O)c2C(O)=C2C(=O)[C@]3(O)C(O)=C(C(N)=O)C(=O)[C@@H](N(C)C)[C@@H]3[C@@H](O)[C@H]12 | -0.484% | 2.83% | -0.0391% | -1.06% | 2.68% | -0.509% | 0.179% | 2.28% | -1.04% | 1.14% |
| C[C@]12CC[C@H](O)CC1=CC[C@@H]1[C@@H]2CC[C@]2(C)C(c3cccnc3)=CC[C@@H]12 | -2.51% | -0.544% | 0.888% | 2.81% | 3.94% | -0.894% | -6.23% | 0.327% | -2.29% | -1.17% |
| Nc1nc2ccc(OC(F)(F)F)cc2s1 | 2.99% | 4.46% | 3.41% | 4.59% | 2.04% | 2.46% | 4.46% | -0.776% | 2.57% | 1.66% |
| C#Cc1cccc(Nc2ncnc3cc(OCCOC)c(OCCO)cc23)c1 | 6.22% | 3.87% | 4.89% | 4.84% | 9.77% | 9.46% | 31.8% | -3.74% | 2.81% | 0.549% |
| CC[C@H](C)C(=O)O[C@H]1C[C@@H](C)C=C2C=C[C@H](C)[C@H](CC[C@@H]3C[C@@H](O)CC(=O)O3)[C@H]21 | 6.68% | -1.93% | 8.58% | 5.72% | 16.2% | 10.8% | 51.5% | 18.1% | -6.1% | -0.657% |
| C[C@@H]1CN(c2c(F)c(N)c3c(=O)c(C(=O)O)cn(C4CC4)c3c2F)C[C@H](C)N1 | 0.694% | 1.71% | 3.53% | 1.04% | 1.49% | -2.08% | 33.6% | 1.6% | -0.838% | -0.539% |
| C[C@@H](Oc1cc(-c2cnn(C3CCNCC3)c2)cnc1N)c1c(Cl)ccc(F)c1Cl | 26.5% | 7.08% | 9.03% | 10.8% | 16.1% | 13.5% | 54.5% | 6.53% | 17.5% | 1.64% |
| NC(=O)c1cn(Cc2c(F)cccc2F)nn1 | -1.15% | -0.27% | -2% | -1.13% | -1.24% | -1.04% | -2.69% | -1.85% | -0.117% | 0.834% |
